The supplement of paper PMC10849652
The full data set covers some 8,800 targets. This sample favours those with a hit. About 0.5% of all pairs of compound and target were hits.

Tests used:
Assay in all cases: log2 fold change, soluble protein after heating vs DMSO (PISA); higher = thermal stabilisation; K562 lysate, 10 uM; active = over 0.2 and 3.5 SD of the protein, either way, in both replicates (recomputed)
lapatinib = compound: CS(=O)(=O)CCNCc1ccc(-c2ccc3ncnc(Nc4ccc(OCc5cccc(F)c5)c(Cl)c4)c3c2)o1 [lapatinib]
How it was run: (§1)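 K562 pellets were dounce-homogenised in PBS pH 7.4 with 1 mM MgCl2, and the crude extract at 1 mg/mL protein was treated with 10 μM compound for 30 min. Aliquots were heated for 3 min across 48°C-58°C, pooled, and brought to 0.5% NP-40 at 4°C; soluble protein was the supernatant after 21,000xg for 90 min. Soluble protein was quantified by TMTpro 16plex LC-MS/MS with channel sums equalised, and reported as log2 fold change in thermal stability against DMSO controls, with values from duplicates.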

pictilisib = compound: CS(=O)(=O)N1CCN(Cc2cc3nc(-c4cccc5[nH]ncc45)nc(N4CCOCC4)c3s2)CC1 [pictilisib]
How it was run: as §1

crizotinib = compound: C[C@@H](Oc1cc(-c2cnn(C3CCNCC3)c2)cnc1N)c1c(Cl)ccc(F)c1Cl [crizotinib]
How it was run: as §1

[1] = compound: C[C@H](C1=CC=C(C=C1)C(=O)NC2=C3C=CNC3=NC=C2)N
How it was run: as §1

duvelisib = compound: C[C@H](Nc1ncnc2nc[nH]c12)c1cc2cccc(Cl)c2c(=O)n1-c1ccccc1 [duvelisib]
How it was run: as §1

gandotinib = compound: Cc1cc(Nc2cc(CN3CCOCC3)c3nc(C)c(Cc4ccc(Cl)cc4F)n3n2)n[nH]1 [gandotinib]
How it was run: as §1

tozasertib = compound: Cc1cc(Nc2cc(N3CCN(C)CC3)nc(Sc3ccc(NC(=O)C4CC4)cc3)n2)n[nH]1 [tozasertib]
How it was run: as §1

doramapimod = compound: Cc1ccc(-n2nc(C(C)(C)C)cc2NC(=O)Nc2ccc(OCCN3CCOCC3)c3ccccc23)cc1 [doramapimod]
How it was run: as §1

bafetinib = compound: Cc1ccc(NC(=O)c2ccc(CN3CC[C@H](N(C)C)C3)c(C(F)(F)F)c2)cc1Nc1nccc(-c2cncnc2)n1 [bafetinib]
How it was run: as §1

[2] = compound: Cc1cccc(CC(=O)N2CCc3c2ccc(-c2cn(C)c4ncnc(N)c24)c3F)n1
How it was run: as §1

Measured: log2 fold change

GEMIN4 (UniProt P57678)
inactive: lapatinib -0.031 | pictilisib -0.012 | crizotinib -0.065 | [1] -0.013 | duvelisib 0.004 | gandotinib -0.188 | tozasertib -0.009 | doramapimod 0.032 | bafetinib -0.038 | [2] 0.039

EIF2AK3 (UniProt Q9NZJ5)
inactive: lapatinib 0.3 | [1] -0.051 | duvelisib -0.122 | gandotinib -0.212
active: [2] 1.48

EXO5 (UniProt Q9H790)
UniProt Q9H790, sequence (Q9H790 whole entry, looked up): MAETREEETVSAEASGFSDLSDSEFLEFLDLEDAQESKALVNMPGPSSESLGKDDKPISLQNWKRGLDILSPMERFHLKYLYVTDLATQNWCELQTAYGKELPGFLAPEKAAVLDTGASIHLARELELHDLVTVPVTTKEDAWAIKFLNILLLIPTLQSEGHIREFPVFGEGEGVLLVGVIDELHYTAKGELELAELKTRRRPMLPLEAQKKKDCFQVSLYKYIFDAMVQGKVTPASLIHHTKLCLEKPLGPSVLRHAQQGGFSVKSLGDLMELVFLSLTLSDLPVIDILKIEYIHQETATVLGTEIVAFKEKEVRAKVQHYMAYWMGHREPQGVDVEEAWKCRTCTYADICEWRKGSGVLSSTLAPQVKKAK
active: pictilisib -0.43
inactive: crizotinib -0.113 | doramapimod 0.061 | bafetinib -0.261

FAM53B (UniProt Q14153)
inactive: pictilisib 0.02 | crizotinib -0.03 | [1] -0.032 | duvelisib 0.079 | gandotinib 0.037 | tozasertib 0.024 | doramapimod 0.169 | bafetinib -0.023 | [2] 0.083

FAT2 (UniProt Q9NYQ8)
inactive: lapatinib -0.027 | pictilisib -0.015 | crizotinib -0.512 | [1] -0.366 | gandotinib 0.182 | tozasertib 0.055 | doramapimod -0.094 | bafetinib -0.244 | [2] 0.407

FOXJ2 (UniProt Q9P0K8)
inactive: pictilisib 0.043 | [1] -0.037 | duvelisib 0.039 | gandotinib 0.044 | tozasertib 0.127 | bafetinib -0.224 | [2] 0.056

EIF2B4 (UniProt Q9UI10)
UniProt Q9UI10, sequence (Q9UI10 whole entry, looked up): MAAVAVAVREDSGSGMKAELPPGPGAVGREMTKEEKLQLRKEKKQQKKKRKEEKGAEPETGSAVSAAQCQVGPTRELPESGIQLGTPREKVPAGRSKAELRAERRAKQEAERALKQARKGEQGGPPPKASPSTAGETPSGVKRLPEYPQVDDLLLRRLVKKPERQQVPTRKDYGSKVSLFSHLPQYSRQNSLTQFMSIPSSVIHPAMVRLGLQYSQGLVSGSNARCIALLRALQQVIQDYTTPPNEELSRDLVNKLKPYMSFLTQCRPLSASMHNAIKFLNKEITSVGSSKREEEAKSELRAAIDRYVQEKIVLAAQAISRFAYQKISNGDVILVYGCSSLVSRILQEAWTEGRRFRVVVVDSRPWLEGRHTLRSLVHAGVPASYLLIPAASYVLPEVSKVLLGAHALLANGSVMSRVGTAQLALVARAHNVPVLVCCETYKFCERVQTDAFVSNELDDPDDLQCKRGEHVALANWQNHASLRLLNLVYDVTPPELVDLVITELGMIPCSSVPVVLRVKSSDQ
active: tozasertib -0.314
inactive: lapatinib -0.003 | pictilisib 0.038 | crizotinib -0.057 | duvelisib -0.032 | doramapimod -0.019 | bafetinib -0.04

FBXO45 (UniProt P0C2W1)
UniProt P0C2W1, sequence (P0C2W1 whole entry, looked up): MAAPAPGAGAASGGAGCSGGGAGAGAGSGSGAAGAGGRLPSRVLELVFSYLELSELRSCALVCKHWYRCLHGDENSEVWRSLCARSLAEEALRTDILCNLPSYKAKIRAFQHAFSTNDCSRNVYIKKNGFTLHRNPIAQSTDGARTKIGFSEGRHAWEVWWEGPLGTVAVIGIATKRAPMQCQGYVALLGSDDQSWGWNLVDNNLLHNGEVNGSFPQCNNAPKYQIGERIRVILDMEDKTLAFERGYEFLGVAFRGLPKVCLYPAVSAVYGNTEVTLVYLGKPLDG
inactive: lapatinib -0.067 | pictilisib -0.034 | crizotinib -0.123 | [1] -0.081 | gandotinib -0.031 | tozasertib 0.115 | doramapimod 0.017 | bafetinib -0.272 | [2] 0.091

ETFRF1 (UniProt Q6IPR1)
UniProt Q6IPR1, sequence (Q6IPR1 whole entry, looked up): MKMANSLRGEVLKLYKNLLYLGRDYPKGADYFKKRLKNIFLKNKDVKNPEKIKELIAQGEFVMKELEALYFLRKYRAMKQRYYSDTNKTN
inactive: lapatinib 0.021 | pictilisib -0.01 | crizotinib -0.004 | [1] 0.112 | duvelisib -0.004 | gandotinib -0.087 | doramapimod -0.057 | bafetinib -0.039 | [2] -0.039

GC isoform 3 (UniProt P02774)
UniProt P02774, sequence (P02774 whole entry, looked up): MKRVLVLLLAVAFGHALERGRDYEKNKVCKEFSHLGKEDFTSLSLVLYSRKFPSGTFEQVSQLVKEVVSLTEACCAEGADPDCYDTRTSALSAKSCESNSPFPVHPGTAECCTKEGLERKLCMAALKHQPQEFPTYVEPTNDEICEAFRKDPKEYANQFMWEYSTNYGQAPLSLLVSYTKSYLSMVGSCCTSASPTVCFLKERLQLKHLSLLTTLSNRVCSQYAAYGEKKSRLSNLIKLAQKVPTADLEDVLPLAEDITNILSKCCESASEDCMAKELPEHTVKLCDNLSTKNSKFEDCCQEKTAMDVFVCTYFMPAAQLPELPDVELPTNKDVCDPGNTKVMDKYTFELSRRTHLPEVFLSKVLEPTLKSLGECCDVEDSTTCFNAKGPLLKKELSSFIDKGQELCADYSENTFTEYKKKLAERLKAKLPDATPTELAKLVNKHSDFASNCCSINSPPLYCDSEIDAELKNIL
inactive: crizotinib 0.029 | [1] 0.173 | duvelisib 0.133 | gandotinib -0.025 | tozasertib -0.004 | doramapimod -0.081 | [2] -0.075

GART (UniProt C9JZG2)
inactive: lapatinib -0.131 | pictilisib 0.019 | crizotinib -0.245 | [1] -0.371 | gandotinib 0.02 | tozasertib 0.037 | doramapimod 0.166 | bafetinib 0.026 | [2] 0.19

EVI5L isoform 2 (UniProt Q96CN4)
inactive: [1] 0.022 | gandotinib 0.062 | [2] 0.049

FTSJ1 isoform 2 (UniProt Q9UET6)
inactive: lapatinib 0.013 | [1] -0.129 | gandotinib 0.077 | tozasertib -0.175 | [2] 0.079

EPN2 (UniProt I3L356)
inactive: lapatinib 0.014 | pictilisib -0.054 | [1] -0.361 | gandotinib 0.081 | bafetinib 0.031 | [2] 0.146

FNDC3A (UniProt Q9Y2H6)
inactive: crizotinib 0.036 | gandotinib 0.42 | doramapimod 0.143 | [2] 0.126
active: [1] -0.808

EPB41 isoform 4 (UniProt P11171)
inactive: lapatinib 0.014 | crizotinib -0.038 | [1] 0.012 | gandotinib -0.004 | doramapimod 0.046 | [2] -0.024

FOXL2 (UniProt P58012)
UniProt P58012, sequence (P58012 whole entry, looked up): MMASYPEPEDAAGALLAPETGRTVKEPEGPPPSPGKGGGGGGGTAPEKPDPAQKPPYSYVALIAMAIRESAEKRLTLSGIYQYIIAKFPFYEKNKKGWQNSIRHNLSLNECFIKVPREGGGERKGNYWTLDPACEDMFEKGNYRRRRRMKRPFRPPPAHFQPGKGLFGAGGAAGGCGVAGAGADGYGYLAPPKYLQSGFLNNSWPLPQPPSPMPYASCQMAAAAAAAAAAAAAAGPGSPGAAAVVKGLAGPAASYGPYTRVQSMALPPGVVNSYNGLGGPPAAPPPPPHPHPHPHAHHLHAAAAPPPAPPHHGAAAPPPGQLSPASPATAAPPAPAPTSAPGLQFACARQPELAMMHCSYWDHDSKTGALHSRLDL
inactive: lapatinib -0.25 | pictilisib 0.091 | duvelisib 0.094 | tozasertib -0.092
active: bafetinib -0.703

DTL (UniProt Q9NZJ0)
UniProt Q9NZJ0, sequence (Q9NZJ0 whole entry, looked up): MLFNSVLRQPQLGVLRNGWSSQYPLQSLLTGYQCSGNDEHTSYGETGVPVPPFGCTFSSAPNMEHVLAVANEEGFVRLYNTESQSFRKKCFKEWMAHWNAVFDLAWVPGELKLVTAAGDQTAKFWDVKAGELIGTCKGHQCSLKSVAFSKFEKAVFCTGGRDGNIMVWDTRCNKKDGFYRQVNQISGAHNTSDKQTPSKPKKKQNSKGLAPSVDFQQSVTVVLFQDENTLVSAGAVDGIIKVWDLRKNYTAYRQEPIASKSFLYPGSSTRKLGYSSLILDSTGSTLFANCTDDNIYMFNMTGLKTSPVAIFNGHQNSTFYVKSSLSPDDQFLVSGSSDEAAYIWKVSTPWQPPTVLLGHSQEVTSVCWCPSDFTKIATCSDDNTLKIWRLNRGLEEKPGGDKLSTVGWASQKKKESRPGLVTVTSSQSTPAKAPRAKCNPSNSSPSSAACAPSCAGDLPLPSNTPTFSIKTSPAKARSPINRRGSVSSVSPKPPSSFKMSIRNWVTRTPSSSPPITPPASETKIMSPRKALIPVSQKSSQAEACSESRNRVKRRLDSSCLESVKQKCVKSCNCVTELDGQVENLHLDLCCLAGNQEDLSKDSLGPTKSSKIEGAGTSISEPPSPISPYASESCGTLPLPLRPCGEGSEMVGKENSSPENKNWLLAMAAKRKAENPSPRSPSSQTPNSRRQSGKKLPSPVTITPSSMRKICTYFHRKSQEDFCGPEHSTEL
inactive: pictilisib -0.026 | crizotinib -0.035 | [1] 0.059 | duvelisib 0.174 | gandotinib -0.053 | doramapimod 0.064 | bafetinib -0.099 | [2] 0.006

FAM111A (UniProt Q96PZ2)
inactive: lapatinib 0.223 | crizotinib -0.01 | duvelisib 0.03 | tozasertib -0.02 | doramapimod -0.163

ERG28 (UniProt Q9UKR5)
active: [1] 0.593
inactive: lapatinib 0.008 | pictilisib 0.049 | duvelisib 0.014 | gandotinib -0.349 | tozasertib -0.11 | bafetinib 0.041 | [2] -0.392

DST isoform 3 (UniProt Q03001)
inactive: pictilisib 0.049 | gandotinib -0.243 | tozasertib -0.056 | bafetinib -0.118 | [2] -0.224
active: [1] 1.39

DUSP22 isoform 2 (UniProt Q9NRW4)
UniProt Q9NRW4, sequence (Q9NRW4 whole entry, looked up): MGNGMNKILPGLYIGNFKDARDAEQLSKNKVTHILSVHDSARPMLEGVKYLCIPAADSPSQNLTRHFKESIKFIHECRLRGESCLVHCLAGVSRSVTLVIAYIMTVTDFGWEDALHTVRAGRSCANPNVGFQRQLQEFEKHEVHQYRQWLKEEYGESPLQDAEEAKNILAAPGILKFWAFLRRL
inactive: lapatinib 0.031 | pictilisib -0.082 | [1] -0.058 | duvelisib 0.038 | gandotinib 0.03 | bafetinib 0.018 | [2] 0.037

EWSR1 (UniProt H7BY36)
inactive: pictilisib 0.071 | crizotinib -0.042 | [1] 0.07 | duvelisib -0.011 | gandotinib -0.167 | tozasertib 0.01 | doramapimod -0.066 | bafetinib 0.293 | [2] 0.019

EIF3I (UniProt Q5TFK1)
inactive: lapatinib -0.063 | [1] 0.137 | gandotinib 0.052 | [2] 0.112

FBRSL1, A0A3B3IRR3
inactive: pictilisib -0.064 | crizotinib 0.086 | [1] -0.114 | duvelisib 0.035 | gandotinib 0.032 | tozasertib -0.105 | doramapimod -0.161 | bafetinib -0.089 | [2] 0.146

EPB41, A0A2R8Y783
inactive: lapatinib -0.063 | pictilisib 0.04 | [1] 0.121 | duvelisib -0.089 | gandotinib -0.066 | tozasertib 0.061 | bafetinib 0.04 | [2] -0.006

FLT4 (UniProt P35916)
UniProt P35916, sequence (P35916 whole entry, looked up): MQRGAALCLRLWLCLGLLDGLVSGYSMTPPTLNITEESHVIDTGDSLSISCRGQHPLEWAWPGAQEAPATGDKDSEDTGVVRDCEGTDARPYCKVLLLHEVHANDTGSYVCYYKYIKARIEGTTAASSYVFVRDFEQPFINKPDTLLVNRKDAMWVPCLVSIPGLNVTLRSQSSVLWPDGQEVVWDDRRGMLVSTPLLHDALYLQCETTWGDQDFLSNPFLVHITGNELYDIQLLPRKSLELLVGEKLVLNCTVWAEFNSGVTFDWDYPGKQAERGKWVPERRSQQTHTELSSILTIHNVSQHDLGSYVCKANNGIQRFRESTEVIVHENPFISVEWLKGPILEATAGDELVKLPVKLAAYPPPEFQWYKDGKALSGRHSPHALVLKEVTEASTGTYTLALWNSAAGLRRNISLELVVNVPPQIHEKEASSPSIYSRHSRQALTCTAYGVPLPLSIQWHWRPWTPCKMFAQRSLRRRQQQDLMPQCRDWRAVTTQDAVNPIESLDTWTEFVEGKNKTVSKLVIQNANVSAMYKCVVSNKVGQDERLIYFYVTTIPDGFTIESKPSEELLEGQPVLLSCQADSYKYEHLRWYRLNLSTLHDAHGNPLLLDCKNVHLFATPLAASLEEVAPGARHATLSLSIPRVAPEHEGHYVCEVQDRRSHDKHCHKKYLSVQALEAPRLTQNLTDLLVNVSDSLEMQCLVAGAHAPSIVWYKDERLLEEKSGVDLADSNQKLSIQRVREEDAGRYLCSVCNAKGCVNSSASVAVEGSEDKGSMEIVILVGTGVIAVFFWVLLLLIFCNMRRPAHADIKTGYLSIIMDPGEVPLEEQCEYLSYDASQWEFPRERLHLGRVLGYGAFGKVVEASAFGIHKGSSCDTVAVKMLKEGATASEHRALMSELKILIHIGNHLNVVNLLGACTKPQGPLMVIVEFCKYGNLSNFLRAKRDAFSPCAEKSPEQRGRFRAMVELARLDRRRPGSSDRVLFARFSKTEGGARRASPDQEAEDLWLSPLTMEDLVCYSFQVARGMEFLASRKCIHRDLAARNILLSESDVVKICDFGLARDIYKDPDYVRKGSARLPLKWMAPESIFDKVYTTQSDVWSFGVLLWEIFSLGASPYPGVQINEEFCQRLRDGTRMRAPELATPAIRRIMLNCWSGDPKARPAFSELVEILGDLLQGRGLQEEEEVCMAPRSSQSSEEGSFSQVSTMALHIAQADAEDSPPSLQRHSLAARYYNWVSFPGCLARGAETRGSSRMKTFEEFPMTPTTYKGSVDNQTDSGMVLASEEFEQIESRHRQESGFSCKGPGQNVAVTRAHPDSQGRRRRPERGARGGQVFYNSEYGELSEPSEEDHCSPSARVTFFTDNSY
inactive: lapatinib -0.007 | pictilisib 0.057 | [1] -0.173 | duvelisib 0.026 | gandotinib 0.019 | tozasertib -0.056 | bafetinib -0.035 | [2] -0.041

FAM76B (UniProt Q5HYJ3)
inactive: lapatinib -0.049 | crizotinib 0.028 | [1] -0.19 | duvelisib -0.02 | gandotinib 0.023 | tozasertib -0.021 | doramapimod -0.016
active: [2] 0.269

DYRK1A isoform 2 (UniProt Q13627)
inactive: pictilisib -0.166 | crizotinib -0.071 | [1] -0.171 | gandotinib 0.014 | doramapimod 0.092 | bafetinib 0.145 | [2] 0.034

ESRRB isoform 1 (UniProt O95718)
inactive: pictilisib 0.05 | [1] 0.438 | gandotinib -0.437 | bafetinib 0.028 | [2] -0.308

FMNL2 isoform 3 (UniProt Q96PY5)
inactive: lapatinib -0.077 | crizotinib -0.17 | duvelisib -0.085 | doramapimod 0.091

GAPVD1 (UniProt Q14C86)
inactive: lapatinib 0.03 | pictilisib -0.138 | bafetinib 0.014

FAM204A (UniProt Q9H8W3)
inactive: crizotinib -0.053 | [1] 0.412 | gandotinib 0.045 | doramapimod 0.154 | [2] -0.077

FAT1 (UniProt Q14517)
inactive: lapatinib -0.129 | crizotinib -0.109 | [1] 0.079 | gandotinib 0.027 | tozasertib -0.139 | doramapimod 0.475 | [2] 0.072

ELAVL4 (UniProt P26378)
UniProt P26378, sequence (P26378 whole entry, looked up): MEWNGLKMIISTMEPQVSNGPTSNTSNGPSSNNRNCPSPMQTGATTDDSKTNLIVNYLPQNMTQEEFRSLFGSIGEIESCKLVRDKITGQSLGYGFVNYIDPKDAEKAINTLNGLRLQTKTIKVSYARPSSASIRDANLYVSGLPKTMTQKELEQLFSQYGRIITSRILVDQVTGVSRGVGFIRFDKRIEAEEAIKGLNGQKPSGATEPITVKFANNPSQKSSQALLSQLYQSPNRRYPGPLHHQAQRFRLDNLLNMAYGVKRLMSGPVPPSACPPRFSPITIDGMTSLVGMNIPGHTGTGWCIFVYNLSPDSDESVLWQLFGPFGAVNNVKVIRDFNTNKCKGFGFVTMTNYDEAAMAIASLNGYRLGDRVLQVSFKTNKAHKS
inactive: lapatinib -0.017 | crizotinib -0.065 | [1] -0.064 | duvelisib 0.03 | gandotinib -0.034 | tozasertib 0.05 | doramapimod 0.035 | [2] -0.061

EID1 (UniProt Q9Y6B2)
UniProt Q9Y6B2, sequence (Q9Y6B2 whole entry, looked up): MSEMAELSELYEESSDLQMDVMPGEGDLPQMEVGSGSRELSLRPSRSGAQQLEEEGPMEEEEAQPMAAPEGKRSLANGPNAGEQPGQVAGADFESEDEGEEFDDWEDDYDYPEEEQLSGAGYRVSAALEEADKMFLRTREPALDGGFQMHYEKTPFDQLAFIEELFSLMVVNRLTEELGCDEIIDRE
active: duvelisib 0.604
inactive: [1] -0.02 | gandotinib 0.108 | tozasertib -0.043 | [2] 0.069

GCA (UniProt P28676)
inactive: lapatinib 0.016 | [1] -0.091 | gandotinib -0.073 | [2] 0.057

GAA (UniProt P10253)
inactive: lapatinib 0.083 | pictilisib 0.034 | crizotinib -0.098 | [1] -0.018 | gandotinib 0.04 | tozasertib -0.027 | doramapimod -0.099 | bafetinib 0.081 | [2] -0.04
